Assay results: the supplement of paper PMC10849652
Targets with a hit are over-represented here; the source holds about 7,900 in all. About 0.6% of all pairs of compound and target were hits. Unmarked numbers belong to inactive results.

What was measured:
Experiment in all cases: log2 fold change, soluble protein after heating vs DMSO (PISA); higher = thermal stabilisation; K562 cells, 10 uM, 30 min; active = over 0.2 and 3.5 SD of the protein, either way, in both replicates (recomputed)
bafetinib = compound: Cc1ccc(NC(=O)c2ccc(CN3CC[C@H](N(C)C)C3)c(C(F)(F)F)c2)cc1Nc1nccc(-c2cncnc2)n1 [bafetinib]
Outline: (§1)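 K562 cells at 2×10^6 cells/mL were exposed to 10 μM compound for 30 min, then aliquots were heated for 3 min across 48°C-58°C, pooled, and extracted in PBS containing 0.5% NP-40 at 4°C. The supernatant after 21,000xg for 90 min was taken as soluble protein and measured by TMTpro 16plex LC-MS/MS with channel sums equalised. Thermal stability is reported relative to control samples, with values from duplicates. Fold changes are given on a log2 scale.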

[1] = compound: Cc1cccc(CC(=O)N2CCc3c2ccc(-c2cn(C)c4ncnc(N)c24)c3F)n1
Outline: as §1

nilotinib = compound: Cc1cn(-c2cc(NC(=O)c3ccc(C)c(Nc4nccc(-c5cccnc5)n4)c3)cc(C(F)(F)F)c2)cn1 [nilotinib]
Outline: as §1

[2] = compound: Cc1nc(Nc2n[nH]c3c2CN(C(=O)N[C@H](CN(C)C)c2ccccc2)C3(C)C)c2sccc2n1
Outline: as §1

dasatinib = compound: Cc1nc(Nc2ncc(C(=O)Nc3c(C)cccc3Cl)s2)cc(N2CCN(CCO)CC2)n1 [dasatinib]
Outline: as §1

[3] = compound: Cc1ncc(-c2ccnc(Nc3ccc(S(C)(=O)=O)cc3)n2)n1C(C)C
Outline: as §1

[4] = compound: Cn1cc(-c2ccc3c(c2)CCN3C(=O)Cc2cccc(C(F)(F)F)c2)c2c(N)ncnc21
Outline: as §1

[5] = compound: Cn1cc(-c2ccc3nnc(C(F)(F)c4ccc5ncccc5c4)n3n2)cn1
Outline: as §1

tipifarnib = compound: Cn1cncc1[C@@](N)(c1ccc(Cl)cc1)c1ccc2c(c1)c(-c1cccc(Cl)c1)cc(=O)n2C [tipifarnib]
Outline: as §1

mubritinib = compound: FC(F)(F)c1ccc(/C=C/c2nc(COc3ccc(CCCCn4ccnn4)cc3)co2)cc1 [mubritinib]
Outline: as §1

[6] = compound: NC(=O)Nc1cc(-c2cccc(F)c2)sc1C(=O)N[C@H]1CCCNC1
Outline: as §1

[7] = compound: NC(=O)c1cnc(N[C@@H]2CCCC[C@@H]2N)nc1Nc1cccc(-n2nccn2)c1
Outline: as §1

[8] = compound: NC1(c2ccc(-c3nc4ccn5c(=O)[nH]nc5c4cc3-c3ccccc3)cc2)CCC1
Outline: as §1

[9] = compound: NCC(=O)Nc1ccc(-n2nc(C(F)(F)F)cc2-c2ccc3c(ccc4ccccc43)c2)cc1
Outline: as §1

entinostat = compound: Nc1ccccc1NC(=O)c1ccc(CNC(=O)OCc2cccnc2)cc1 [entinostat]
Outline: as §1

vorinostat = compound: O=C(CCCCCCC(=O)Nc1ccccc1)NO [vorinostat]
Outline: as §1

citarinostat = compound: O=C(CCCCCCNC(=O)c1cnc(N(c2ccccc2)c2ccccc2Cl)nc1)NO [citarinostat]
Outline: as §1

silmitasertib = compound: O=C(O)c1ccc2c(c1)nc(Nc1cccc(Cl)c1)c1ccncc12 [silmitasertib]
Outline: as §1

[10] = compound: O=C1NC(=O)C(c2cnc3ccccn23)=C1c1cn2c3c(cc(F)cc13)CN(C(=O)N1CCCCC1)CC2
Outline: as §1

[11] = compound: c1cc(OCCN2CCCCC2)cc(-c2n[nH]c3ccc(-c4nnc[nH]4)cc23)c1
Outline: as §1

Chain of UniProt Q15059 (Q15059 whole entry, looked up): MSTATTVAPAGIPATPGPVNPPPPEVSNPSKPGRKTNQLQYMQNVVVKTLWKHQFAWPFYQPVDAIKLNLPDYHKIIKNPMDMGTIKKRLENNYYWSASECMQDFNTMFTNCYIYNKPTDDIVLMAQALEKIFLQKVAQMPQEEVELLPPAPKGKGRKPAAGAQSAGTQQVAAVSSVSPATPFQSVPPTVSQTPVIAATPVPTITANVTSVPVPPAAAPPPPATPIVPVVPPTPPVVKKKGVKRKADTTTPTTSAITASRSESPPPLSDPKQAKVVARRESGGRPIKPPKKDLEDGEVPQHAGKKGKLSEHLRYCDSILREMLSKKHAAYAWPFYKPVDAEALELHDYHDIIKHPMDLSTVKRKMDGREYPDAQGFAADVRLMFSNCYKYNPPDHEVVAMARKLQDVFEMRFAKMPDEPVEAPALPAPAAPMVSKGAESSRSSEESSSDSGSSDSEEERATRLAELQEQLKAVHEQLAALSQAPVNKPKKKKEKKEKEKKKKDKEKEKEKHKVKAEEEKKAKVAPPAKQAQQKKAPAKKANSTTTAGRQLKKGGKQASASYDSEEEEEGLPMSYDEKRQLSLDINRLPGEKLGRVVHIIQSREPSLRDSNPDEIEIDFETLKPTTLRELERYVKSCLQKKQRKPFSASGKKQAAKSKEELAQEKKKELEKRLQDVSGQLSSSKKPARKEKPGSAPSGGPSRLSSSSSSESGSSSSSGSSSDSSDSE
Chain of UniProt Q9UNA0 (Q9UNA0 whole entry, looked up): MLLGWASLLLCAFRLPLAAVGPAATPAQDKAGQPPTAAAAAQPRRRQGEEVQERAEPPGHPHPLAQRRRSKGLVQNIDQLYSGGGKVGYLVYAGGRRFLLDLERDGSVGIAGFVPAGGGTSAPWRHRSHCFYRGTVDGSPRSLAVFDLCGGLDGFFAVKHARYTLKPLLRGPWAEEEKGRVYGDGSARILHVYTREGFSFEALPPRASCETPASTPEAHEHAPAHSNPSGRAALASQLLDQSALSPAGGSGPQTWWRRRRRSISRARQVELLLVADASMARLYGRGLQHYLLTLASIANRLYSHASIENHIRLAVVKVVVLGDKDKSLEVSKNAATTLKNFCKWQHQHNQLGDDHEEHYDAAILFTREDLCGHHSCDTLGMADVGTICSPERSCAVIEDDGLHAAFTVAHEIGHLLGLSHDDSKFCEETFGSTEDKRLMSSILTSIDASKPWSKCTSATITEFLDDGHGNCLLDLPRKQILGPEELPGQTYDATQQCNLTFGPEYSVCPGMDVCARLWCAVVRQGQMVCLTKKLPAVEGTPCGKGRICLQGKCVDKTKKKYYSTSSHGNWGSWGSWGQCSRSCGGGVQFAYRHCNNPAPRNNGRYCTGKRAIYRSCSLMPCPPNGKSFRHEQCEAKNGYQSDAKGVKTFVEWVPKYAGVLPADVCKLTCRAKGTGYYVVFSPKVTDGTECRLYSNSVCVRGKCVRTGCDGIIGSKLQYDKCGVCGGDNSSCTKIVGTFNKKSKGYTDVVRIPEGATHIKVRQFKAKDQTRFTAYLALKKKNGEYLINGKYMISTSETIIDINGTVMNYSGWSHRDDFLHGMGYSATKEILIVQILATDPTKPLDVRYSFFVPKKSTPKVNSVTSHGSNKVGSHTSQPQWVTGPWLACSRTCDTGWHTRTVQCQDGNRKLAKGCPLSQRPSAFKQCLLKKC
Chain of UniProt P17707 (P17707 whole entry, looked up): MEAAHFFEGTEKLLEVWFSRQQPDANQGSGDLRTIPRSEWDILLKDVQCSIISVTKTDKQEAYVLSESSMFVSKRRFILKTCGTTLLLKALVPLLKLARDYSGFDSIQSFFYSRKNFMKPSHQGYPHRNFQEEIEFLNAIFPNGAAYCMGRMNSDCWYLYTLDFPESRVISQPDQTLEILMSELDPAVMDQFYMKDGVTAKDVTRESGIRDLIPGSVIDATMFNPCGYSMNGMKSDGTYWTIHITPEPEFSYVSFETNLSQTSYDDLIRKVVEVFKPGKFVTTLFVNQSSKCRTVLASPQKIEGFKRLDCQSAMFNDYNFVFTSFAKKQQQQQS
Chain of UniProt Q8N5I2 (Q8N5I2 whole entry, looked up): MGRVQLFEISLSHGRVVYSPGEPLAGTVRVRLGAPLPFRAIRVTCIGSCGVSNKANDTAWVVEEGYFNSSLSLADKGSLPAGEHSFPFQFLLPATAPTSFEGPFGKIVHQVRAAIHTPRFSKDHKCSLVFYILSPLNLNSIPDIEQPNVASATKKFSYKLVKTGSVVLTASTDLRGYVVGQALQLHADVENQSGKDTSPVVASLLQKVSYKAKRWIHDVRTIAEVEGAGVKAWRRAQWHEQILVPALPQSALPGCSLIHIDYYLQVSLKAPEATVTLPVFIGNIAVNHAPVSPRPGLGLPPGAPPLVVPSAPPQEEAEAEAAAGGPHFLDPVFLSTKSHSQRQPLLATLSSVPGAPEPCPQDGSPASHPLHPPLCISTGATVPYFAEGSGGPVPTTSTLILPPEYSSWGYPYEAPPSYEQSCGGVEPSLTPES
Chain of UniProt Q4L235 (Q4L235 whole entry, looked up): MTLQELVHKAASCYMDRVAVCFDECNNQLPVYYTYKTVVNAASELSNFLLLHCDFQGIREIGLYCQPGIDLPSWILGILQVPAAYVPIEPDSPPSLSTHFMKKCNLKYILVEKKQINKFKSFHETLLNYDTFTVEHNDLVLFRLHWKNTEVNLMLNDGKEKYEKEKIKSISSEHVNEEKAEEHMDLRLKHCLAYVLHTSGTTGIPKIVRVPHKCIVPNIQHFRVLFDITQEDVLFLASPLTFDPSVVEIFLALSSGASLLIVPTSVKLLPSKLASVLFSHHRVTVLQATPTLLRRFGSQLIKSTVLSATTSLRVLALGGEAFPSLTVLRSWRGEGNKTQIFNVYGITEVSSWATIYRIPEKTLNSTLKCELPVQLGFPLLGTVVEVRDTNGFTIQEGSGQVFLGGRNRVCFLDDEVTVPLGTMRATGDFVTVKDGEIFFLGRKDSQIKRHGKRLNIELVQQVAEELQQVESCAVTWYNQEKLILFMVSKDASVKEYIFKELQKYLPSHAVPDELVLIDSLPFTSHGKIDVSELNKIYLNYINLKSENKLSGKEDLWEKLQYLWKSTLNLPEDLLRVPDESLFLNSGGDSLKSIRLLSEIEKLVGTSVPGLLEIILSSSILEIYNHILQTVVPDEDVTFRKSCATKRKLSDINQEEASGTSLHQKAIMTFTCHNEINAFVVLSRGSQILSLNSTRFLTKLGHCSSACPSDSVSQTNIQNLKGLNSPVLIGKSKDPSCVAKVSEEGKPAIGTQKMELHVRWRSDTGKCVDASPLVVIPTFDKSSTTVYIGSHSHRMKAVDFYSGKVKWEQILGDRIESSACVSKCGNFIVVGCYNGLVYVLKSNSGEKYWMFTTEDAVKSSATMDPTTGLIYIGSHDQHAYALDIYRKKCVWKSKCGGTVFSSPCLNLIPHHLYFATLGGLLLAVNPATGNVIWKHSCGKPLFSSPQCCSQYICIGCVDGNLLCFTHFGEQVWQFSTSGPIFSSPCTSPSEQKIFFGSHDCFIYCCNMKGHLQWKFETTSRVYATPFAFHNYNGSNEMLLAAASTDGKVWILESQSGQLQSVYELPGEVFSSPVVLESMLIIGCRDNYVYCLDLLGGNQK
Chain of UniProt Q9NX38 (Q9NX38 whole entry, looked up): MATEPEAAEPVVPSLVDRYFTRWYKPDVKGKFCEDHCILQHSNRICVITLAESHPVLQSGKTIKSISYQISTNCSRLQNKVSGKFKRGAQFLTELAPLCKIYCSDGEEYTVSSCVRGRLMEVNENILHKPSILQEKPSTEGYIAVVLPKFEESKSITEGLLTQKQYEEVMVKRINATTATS
Chain of UniProt P42331 (P42331 whole entry, looked up): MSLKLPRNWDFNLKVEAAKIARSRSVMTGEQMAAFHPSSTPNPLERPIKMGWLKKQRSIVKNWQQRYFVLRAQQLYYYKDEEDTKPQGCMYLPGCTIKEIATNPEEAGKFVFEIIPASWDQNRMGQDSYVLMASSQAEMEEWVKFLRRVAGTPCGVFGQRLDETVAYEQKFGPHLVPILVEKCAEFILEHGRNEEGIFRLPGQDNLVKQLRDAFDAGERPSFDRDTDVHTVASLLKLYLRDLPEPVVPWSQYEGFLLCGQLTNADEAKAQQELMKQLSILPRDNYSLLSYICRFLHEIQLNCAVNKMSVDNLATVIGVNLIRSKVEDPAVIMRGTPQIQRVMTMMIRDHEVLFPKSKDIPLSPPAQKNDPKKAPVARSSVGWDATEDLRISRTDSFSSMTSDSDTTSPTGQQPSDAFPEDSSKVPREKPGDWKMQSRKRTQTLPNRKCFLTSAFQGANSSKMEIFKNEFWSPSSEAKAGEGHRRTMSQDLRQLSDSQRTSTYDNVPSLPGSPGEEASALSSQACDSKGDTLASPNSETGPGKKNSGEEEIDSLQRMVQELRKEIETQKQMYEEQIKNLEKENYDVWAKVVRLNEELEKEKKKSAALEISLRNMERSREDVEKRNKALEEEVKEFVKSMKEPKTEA
Chain of UniProt P40616 (P40616 whole entry, looked up): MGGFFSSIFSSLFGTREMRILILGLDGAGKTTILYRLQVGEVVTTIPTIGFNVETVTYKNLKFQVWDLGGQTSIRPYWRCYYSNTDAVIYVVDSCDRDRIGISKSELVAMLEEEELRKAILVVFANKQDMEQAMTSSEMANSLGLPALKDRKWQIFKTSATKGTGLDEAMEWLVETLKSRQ
Chain of UniProt Q9Y4P1 (Q9Y4P1 whole entry, looked up): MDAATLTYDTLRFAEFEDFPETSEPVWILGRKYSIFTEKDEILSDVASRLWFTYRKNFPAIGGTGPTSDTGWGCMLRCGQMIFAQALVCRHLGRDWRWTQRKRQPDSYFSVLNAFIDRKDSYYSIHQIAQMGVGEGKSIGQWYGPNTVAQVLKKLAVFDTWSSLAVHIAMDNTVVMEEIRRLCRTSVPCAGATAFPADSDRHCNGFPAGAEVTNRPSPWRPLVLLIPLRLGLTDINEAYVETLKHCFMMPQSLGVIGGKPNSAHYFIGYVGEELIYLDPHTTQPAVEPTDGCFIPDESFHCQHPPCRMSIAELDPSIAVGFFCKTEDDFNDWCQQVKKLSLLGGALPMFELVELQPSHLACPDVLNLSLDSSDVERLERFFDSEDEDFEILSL

| Target | log2 fold change (bafetinib) | log2 fold change [1] | log2 fold change (nilotinib) | log2 fold change [2] | log2 fold change (dasatinib) | log2 fold change [3] | log2 fold change [4] | log2 fold change [5] | log2 fold change (tipifarnib) | log2 fold change (mubritinib) | log2 fold change [6] | log2 fold change [7] | log2 fold change [8] | log2 fold change [9] | log2 fold change (entinostat) | log2 fold change (vorinostat) | log2 fold change (citarinostat) | log2 fold change (silmitasertib) | log2 fold change [10] | log2 fold change [11] |
| --- | --- | --- | --- | --- | --- | --- | --- | --- | --- | --- | --- | --- | --- | --- | --- | --- | --- | --- | --- | --- |
| ATP6V1F isoform 2 (UniProt Q16864) | 0 | -0.053 | 0.078 | -0.03 | 0.034 | -0.028 | 0.101 | 0.132 | 0.32 | 0.045 | 0.175 | 0.221 | -0.078 | 0.143 | 0.087 | -0.092 | 0.026 | -0.042 | -0.073 | 0.026 |
| ABITRAM (UniProt Q9NX38) | 0.016 | 0.116 | -0.327 | -0.146 | -0.316 | -0.442 (active) | -0.004 | 0.026 | -0.031 | 0.046 | -0.018 | -0.12 | -0.194 | 0.008 | 0.008 | -0.089 | 0.046 | 0.094 | -0.015 | -0.006 |
| AASDH (UniProt Q4L235) | -0.065 | -0.008 | -0.079 | -0.149 | 0.063 | 0.173 | 0.045 | 0.024 | 0.058 | 0.144 | -0.044 |  | -0.12 | -0.166 | 0.007 | 0.051 |  | 0.036 | -0.064 |  |
| ARRDC1 (UniProt Q8N5I2) | 0.014 | -0.035 | -0.045 | 0.065 | -0.073 | 0.079 | 0 | -0.087 | 0.011 | -0.112 | 0.013 |  | -0.06 | 0.057 | 0.075 | -0.086 | 0.056 | 0.075 | -0.008 | -0.001 |
| ADAM15 (UniProt Q13444) | 0.067 | 0.003 | -0.11 | -0.043 | -0.009 | 0.079 | -0.355 (active) | 0.018 | -0.053 |  | -0.023 | 0.034 |  | -0.024 | 0.085 | 0.092 |  |  | 0.031 |  |
| ALG11 (UniProt Q2TAA5) | -0.078 | 0.086 | 0.001 | -0.037 | 0.005 | 0.129 | -0.072 | 0.028 | -0.016 | 0.066 | -0.052 | 0.032 | -0.093 | -0.019 | 0.01 | -0.038 | 0.039 | 0.008 | -0.002 | -0.08 |
| ABHD11 (UniProt Q8NFV4) | 0.011 | 0.175 | 0.003 | -0.006 | 0.073 | 0.083 | 0.024 | 0.025 | 0.174 | -0.235 |  | -0.089 | -0.139 | 0.016 |  | -0.042 | 0.058 | -0.021 | -0.159 | -0.009 |
| BSCL2 isoform 4 (UniProt Q96G97) | -0.225 | -0.041 | 0.101 | 0.026 | -0.14 | 0.116 | 0.002 |  | 0.109 | 0.133 |  | -0.197 | -0.013 | 0.007 |  | 0.074 |  | 0.172 | 0.033 |  |
| ATG4B isoform 2 (UniProt Q9Y4P1) | 0.004 | 0.073 | -0.061 | -0.035 | -0.242 | -0.041 | 0.022 | 0.13 | -0.402 | 0.073 | 0.08 | -0.104 | -0.401 | -0.151 | 0.154 | 0.268 | 0.005 | 0.003 | -0.093 | -0.023 |
| BRD3 (UniProt Q15059) | -0.152 | -0.002 | -0.088 | -0.031 | -0.319 | -0.138 | -0.05 | 0.086 | -0.126 | 0.047 | 0.008 | -0.026 | 0.017 | 0.119 | -0.123 | -0.663 (active) | -0.567 (active) | 0.061 |  | -0.002 |
| ARL1 (UniProt P40616) | 0.114 | 0.205 | -0.174 | -0.017 | -0.131 | 0.096 | 0.055 | 0.019 | -0.123 | -0.046 | 0.142 | 0.055 | -0.173 | -0.019 | 0.031 | 0.149 | 0.161 | 0.006 | 0.04 | 0.007 |
| ARHGAP25 isoform 4 (UniProt P42331) | -0.035 | -0.089 | 0.28 | -0.276 | -0.421 | 0.078 | -0.009 |  |  | 0.266 |  | 0.068 | -0.181 | -0.127 |  | -0.099 | 0.105 | 0.213 | 0.021 | -0.049 |
| BRIP1 (UniProt Q9BX63) | -0.135 | -0.011 | -0.069 | 0.036 | -0.09 | -0.071 | 0.02 | -0.197 | -0.101 |  | 0.139 | -0.139 |  | -0.099 | 0.001 | -0.025 | 0.054 |  | -0.07 | 0.077 |
| ANK2 (UniProt Q01484) | -0.281 | -0.034 | -0.265 | 0.041 | -0.277 | -0.042 | 0.012 | 0.01 | 0.034 | -0.141 | -0.146 | -0.196 | -0.183 | -0.16 | 0.001 | 0.134 | -0.104 | -0.004 |  | -0.019 |
| AMD1 (UniProt P17707) | 0.091 | -0.141 | -0.089 | 0.001 |  | -0.037 |  | -0.071 | -0.022 | 0.056 | 0.043 | -0.091 | -0.074 | -0.149 | -0.038 | -0.093 | 0.007 | 0.004 | -0.007 | -0.08 |
| ADAMTS5 (UniProt Q9UNA0) | -0.103 | -0.066 | 0.022 | 0.052 | 0.033 | -0.079 | 0.088 | 0.063 |  | 0.154 | 0.026 | -0.065 | 0.074 | -0.071 | -0.08 | 0.056 | 0.074 | -0.064 |  | 0.051 |
| AKAP8L (UniProt Q9ULX6) | -0.078 | -0.039 | 0.044 | -0.02 | -0.161 | -0.052 | -0.036 | -0.14 | 0.039 | 0.003 | -0.006 | 0.153 | -0.063 | -0.098 | 0.01 | 0.088 | 0.124 | -0.012 | -0.236 | -0.067 |
